Assay [1] deals with Plasmodium falciparum Sir2 (PF13_0152, Sir2A). Description: Plasmodium falciparum Sir2A binding compounds – biochemical, small-molecule microarray, 635 nm fluorescence, primary screen (AID 1098).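 Also: score merges spot fluorescence intensity with its signal-to-noise ratio.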 The conditions noted are these: fluorescence 635 nm, higher = more signal.
Assay [2] is described as follows: probe aDKK1 binding to arrayed compounds – biochemical, biotinylated probe, 635/667 nm fluorescence, primary screen (AID 1099).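 Also: score merges 667nm spot fluorescence with signal to noise across triplicate slides.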 The conditions noted are these: small-molecule microarray, higher = more signal.
A short description of assay [3]: probe aCHRDL2 binding to arrayed compounds – biochemical, biotinylated probe, 635/667 nm fluorescence, primary screen (AID 1100). As to conditions: small-molecule microarray, higher = more signal.
Assay [4] is described as follows: change in splice reporter luminescence, either direction, cell-based, HEK293, spliceosome inhibition project, primary screen (AID 1101).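 Also: HEK293 cells carrying a splicing-competent luciferase reporter gene; test concentration not given here.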 As to conditions: HEK293 splicing luciferase reporter, 24 h, higher = more signal, called active from +8 up or from −8 down.
Assay [5] has as its target Fibroblast growth factor 10 (Homo sapiens) (UniProt O15520). Description: compounds binding fibroblast growth factor 10 – biochemical, small-molecule microarray, 635 nm fluorescence, primary screen (AID 1102). The conditions noted are these: FGF10 binding, fluorescence 635 nm, higher = more signal.
The subject of assay [6] is glycogen synthase kinase-3 (GSK3A per assay name; protocol says GSK3B). Description: compounds binding glycogen synthase kinase-3 – biochemical, small-molecule microarray, 635 nm fluorescence, GSK3A, primary screen (AID 1103). Also: the record names both GSK3A and GSK3B. As to conditions: fluorescence 635 nm, higher = more signal.
The target in assay [7] is Epidermal growth factor receptor (Homo sapiens) (UniProt P00533). Description: compounds binding epidermal growth factor receptor – biochemical, small-molecule microarray, 635 nm fluorescence, primary screen (AID 1104).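 Also: score merges 667 nm emission intensity with spot signal to noise over triplicate slides.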 As to conditions: EGFR binding, higher = more signal.
Sequence of Epidermal growth factor receptor (Homo sapiens) (P00533 whole entry, looked up): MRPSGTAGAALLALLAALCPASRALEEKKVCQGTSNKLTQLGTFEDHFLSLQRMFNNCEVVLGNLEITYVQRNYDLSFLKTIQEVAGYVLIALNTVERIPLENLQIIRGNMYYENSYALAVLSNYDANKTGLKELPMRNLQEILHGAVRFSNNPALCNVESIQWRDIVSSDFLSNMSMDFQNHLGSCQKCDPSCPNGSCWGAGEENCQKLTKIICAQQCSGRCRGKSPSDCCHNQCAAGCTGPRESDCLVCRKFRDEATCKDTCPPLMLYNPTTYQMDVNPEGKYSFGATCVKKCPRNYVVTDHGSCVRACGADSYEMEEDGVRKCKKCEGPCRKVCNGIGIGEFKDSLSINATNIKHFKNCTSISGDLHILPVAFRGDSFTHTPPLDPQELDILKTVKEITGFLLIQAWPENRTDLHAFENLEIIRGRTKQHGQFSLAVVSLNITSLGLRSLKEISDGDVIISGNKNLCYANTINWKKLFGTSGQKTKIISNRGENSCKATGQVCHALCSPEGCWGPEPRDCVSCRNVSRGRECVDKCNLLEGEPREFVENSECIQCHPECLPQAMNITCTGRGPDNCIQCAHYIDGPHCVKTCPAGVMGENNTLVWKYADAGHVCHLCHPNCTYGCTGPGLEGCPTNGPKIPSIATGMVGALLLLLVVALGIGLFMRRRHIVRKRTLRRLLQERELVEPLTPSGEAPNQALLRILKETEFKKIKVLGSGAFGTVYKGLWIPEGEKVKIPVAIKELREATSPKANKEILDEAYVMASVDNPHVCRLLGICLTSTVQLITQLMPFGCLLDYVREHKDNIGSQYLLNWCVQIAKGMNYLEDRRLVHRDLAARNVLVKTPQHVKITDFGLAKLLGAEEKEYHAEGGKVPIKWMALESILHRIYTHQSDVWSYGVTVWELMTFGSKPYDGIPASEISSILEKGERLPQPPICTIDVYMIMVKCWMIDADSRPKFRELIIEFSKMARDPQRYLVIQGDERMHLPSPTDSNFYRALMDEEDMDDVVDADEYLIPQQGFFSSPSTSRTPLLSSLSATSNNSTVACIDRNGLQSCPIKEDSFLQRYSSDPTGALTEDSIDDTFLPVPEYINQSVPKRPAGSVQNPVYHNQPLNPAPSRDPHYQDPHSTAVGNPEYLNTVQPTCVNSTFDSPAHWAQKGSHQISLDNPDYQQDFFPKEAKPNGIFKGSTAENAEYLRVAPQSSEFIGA
Assay [8] deals with Follistatin-related protein 3 (Homo sapiens) (UniProt O95633). The experiment in a line: compounds binding follistatin-related protein 3 – biochemical, small-molecule microarray, 635 nm fluorescence, primary screen (AID 1105).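 Also: score merges emission near 667 nm and signal to noise per printed spot across three slides.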 As to conditions: FSTL3 binding, higher = more signal.
Sequence of Follistatin-related protein 3 (Homo sapiens) (O95633 whole entry, looked up): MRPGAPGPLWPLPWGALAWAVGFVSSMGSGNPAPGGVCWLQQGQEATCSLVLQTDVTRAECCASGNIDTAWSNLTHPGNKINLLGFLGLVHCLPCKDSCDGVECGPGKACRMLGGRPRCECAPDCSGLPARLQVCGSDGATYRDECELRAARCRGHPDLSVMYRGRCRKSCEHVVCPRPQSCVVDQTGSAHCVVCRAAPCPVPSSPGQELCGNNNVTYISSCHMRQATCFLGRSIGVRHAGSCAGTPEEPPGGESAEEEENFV
For assay [9], the target named is Dickkopf-related protein 1 (Homo sapiens) (UniProt O94907). The experiment in a line: small molecules binding DKK1 protein – biochemical, small-molecule microarray, 635 nm fluorescence scan, primary screen (AID 1106).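 Also: score merges emission near 667 nm with signal to noise over three replicate slides.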 The conditions noted are these: higher = more signal.
Sequence of Dickkopf-related protein 1 (Homo sapiens) (O94907 whole entry, looked up): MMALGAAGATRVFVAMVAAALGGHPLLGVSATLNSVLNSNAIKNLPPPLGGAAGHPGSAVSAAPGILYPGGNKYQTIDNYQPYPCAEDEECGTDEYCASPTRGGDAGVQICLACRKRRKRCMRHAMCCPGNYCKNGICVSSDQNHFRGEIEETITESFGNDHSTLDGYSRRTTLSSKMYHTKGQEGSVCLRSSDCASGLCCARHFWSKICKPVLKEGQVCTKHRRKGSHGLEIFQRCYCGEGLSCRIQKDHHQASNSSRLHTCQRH
For assay [10], the system named is Inhibin beta A chain (activin A). Description: small molecules binding activin A – biochemical, small-molecule microarray, 635 nm fluorescence scan, primary screen (AID 1107).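 Also: mouse activin A protein probed at 4.33 µg/mL on printed slides; score merges bound-protein fluorescence near 667 nm with spot signal-to-noise.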 The conditions noted are these: INHBA, higher = more signal.
In assay [11] the test system is Human papillomavirus type 1a protein E7 (residues 44-93). The experiment in a line: small molecules binding HPV E7 44-93 – biochemical, small-molecule microarray, residues 44-93, 635 nm fluorescence, primary screen (AID 1108).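 Also: E7 fragment applied at 1 µg/mL in TBST for 1 h at 4 C; score combines spot fluorescence with its signal to noise ratio.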 As to conditions: fluorescence 635 nm, higher = more signal.
Assay [12] can be described thus: hepatitis C replication reporter changes, two-sided – Huh7 cells, luciferase reporter, HCV replication inhibitor project, primary screen (AID 1109).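 Also: huh7 hepatoma cells harbouring a luciferase neomycin HCV replicon reporter; luciferase luminescence as measure of HCV replicon replication; test concentration not given here.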 As to conditions: Huh7 HCV replicon luciferase reporter, 48 h; higher = more signal. In general terms: In a reporter assay the amount or activity of a reporter protein is the signal.
For assay [13], the target named is Left-right determination factor 2 (Homo sapiens) (UniProt O00292). Description: small molecules binding LEFTY2 protein – biochemical, small-molecule microarray, 635 nm fluorescence scan, primary screen (AID 1110). The conditions noted are these: higher = more signal.
Sequence of Left-right determination factor 2 (Homo sapiens) (O00292 whole entry, looked up): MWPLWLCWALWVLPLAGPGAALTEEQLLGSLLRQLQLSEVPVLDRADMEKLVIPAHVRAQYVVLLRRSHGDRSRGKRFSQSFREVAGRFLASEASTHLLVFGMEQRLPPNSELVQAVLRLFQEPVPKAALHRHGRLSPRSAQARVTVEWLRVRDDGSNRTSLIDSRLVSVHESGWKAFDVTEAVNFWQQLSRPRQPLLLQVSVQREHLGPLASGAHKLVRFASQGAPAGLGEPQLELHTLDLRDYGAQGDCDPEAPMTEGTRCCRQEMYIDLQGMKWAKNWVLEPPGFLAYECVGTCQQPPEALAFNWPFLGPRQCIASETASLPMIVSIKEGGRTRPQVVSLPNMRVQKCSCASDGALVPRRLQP
In assay [14] the target is Calmodulin-1 (Homo sapiens) (UniProt P0DP23). The experiment in a line: small molecules binding calmodulin-1 with EGTA – biochemical, small-molecule microarray, Cy5-labelled CALM1, profiling panel (AID 1111).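 Also: labelled calmodulin applied in Tris saline Tween buffer holding calcium plus EGTA and DTT.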 As to conditions: Cy5-CALM1 binding fluorescence, higher = more signal.
For assay [15] the target is unchanged. Description: small molecules binding Ca-loaded calmodulin-1 – biochemical, small-molecule microarray, Cy5-labelled CALM1, plus calcium, artefact control for SMM control-protein annotation, profiling panel (AID 1112).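 Also: score merges spot fluorescence with signal to noise from triplicate slides.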 The conditions noted are these: Cy5-CALM1 binding fluorescence, higher = more signal.
Assay [16] can be described thus: probe aWnt5a binding to arrayed compounds – biochemical, biotinylated probe, 635/667 nm fluorescence, primary screen (AID 1113).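 Also: score merges 667 nm fluorescence intensity with signal-to-noise per printed feature.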 The conditions noted are these: small-molecule microarray, higher = more signal.
Assay [17] in a line: probe aShh binding to arrayed compounds – biochemical, biotinylated probe, 635/667 nm fluorescence, primary screen (AID 1114).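 Also: probe is biotin-labelled aShh protein from a stem cell growth factor screen; measures binding of labelled protein to compounds printed on the slide; score merges feature fluorescence at 667 nm with signal-to-noise.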 The conditions noted are these: small-molecule microarray, higher = more signal.
A short description of assay [18]: probe aNog binding to arrayed compounds – biochemical, biotinylated probe, 635/667 nm fluorescence, primary screen (AID 1115).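 Also: probe is biotinylated aNog protein used at 0.15 µg/mL for 1 h at 4 C; z-score combines 667 nm fluorescence of each spot with its signal to noise.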 As to conditions: small-molecule microarray, higher = more signal.
For assay [19], the target named is Torsin-1A-interacting protein 1 (Homo sapiens) (UniProt Q5JTV8). The experiment in a line: compound microarray binding of lysate hLAP1 – cell lysate, small-molecule microarray, COS7 lysate, 635/667 nm fluorescence, primary screen (AID 1116). The conditions noted are these: 635 nm fluorescence, higher = more signal.
Sequence of Torsin-1A-interacting protein 1 (Homo sapiens) (Q5JTV8 whole entry, looked up): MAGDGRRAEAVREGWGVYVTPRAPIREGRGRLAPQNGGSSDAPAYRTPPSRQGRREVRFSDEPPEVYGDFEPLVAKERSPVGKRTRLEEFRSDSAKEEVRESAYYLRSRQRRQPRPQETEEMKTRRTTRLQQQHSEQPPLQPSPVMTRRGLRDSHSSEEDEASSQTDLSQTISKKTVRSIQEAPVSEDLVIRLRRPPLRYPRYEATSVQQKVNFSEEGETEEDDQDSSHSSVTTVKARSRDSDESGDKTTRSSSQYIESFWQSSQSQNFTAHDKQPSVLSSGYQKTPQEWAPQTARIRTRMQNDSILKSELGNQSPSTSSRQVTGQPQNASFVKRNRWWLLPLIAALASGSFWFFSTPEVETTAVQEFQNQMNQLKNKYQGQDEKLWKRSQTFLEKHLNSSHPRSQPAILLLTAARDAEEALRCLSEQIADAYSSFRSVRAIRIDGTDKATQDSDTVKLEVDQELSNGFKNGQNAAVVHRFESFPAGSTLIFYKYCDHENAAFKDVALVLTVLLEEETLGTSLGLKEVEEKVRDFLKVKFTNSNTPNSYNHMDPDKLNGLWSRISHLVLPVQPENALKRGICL
Assay [20] deals with Alpha-bungarotoxin (Bungarus multicinctus) (UniProt P60615). The experiment in a line: compounds binding labelled alpha-BTX control protein – biochemical, small-molecule microarray, Alexa647 label, 635/667 nm fluorescence, artefact control for SMM control protein annotation, profiling panel (AID 1117). As to conditions: alpha-BTX-A647 binding fluorescence, higher = more signal.
Sequence of Alpha-bungarotoxin (Bungarus multicinctus) (P60615 whole entry, looked up): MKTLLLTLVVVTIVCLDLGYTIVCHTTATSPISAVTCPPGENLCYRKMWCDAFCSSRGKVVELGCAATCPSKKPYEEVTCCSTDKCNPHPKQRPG

Active and inactive are the calls of the source.

Sequence of Fibroblast growth factor 10 (Homo sapiens) (O15520 whole entry, looked up): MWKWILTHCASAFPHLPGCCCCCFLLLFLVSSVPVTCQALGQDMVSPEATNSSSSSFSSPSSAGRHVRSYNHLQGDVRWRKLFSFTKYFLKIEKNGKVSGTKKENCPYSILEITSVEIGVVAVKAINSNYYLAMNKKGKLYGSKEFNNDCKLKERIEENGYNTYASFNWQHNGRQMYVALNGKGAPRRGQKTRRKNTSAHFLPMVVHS

As for `CO[C@H]1COC(=O)[C@@H]2CCCN2C(=O)[C@@H](C)COC(=O)CC=C[C@@H]1C`, the composite z-score in assay [1] is 0.474; in [2], -0.342; in assay [3] it was -0.919; in assay [5], 0.618; in assay [6], 1.05; in [7], 1.15. In addition, the composite z-score in assay [8] is 1.11; in assay [9], 1.1; in assay [10], -0.24; in assay [11], -1.03; in assay [13], 1.2; in assay [14] it was 0.212. Further, the composite z-score is -0.823 in assay [15]; -0.13 in assay [16]; -0.0793 in assay [17]; -0.0209 in assay [18]; 0.626 in assay [19]; -1.16 in assay [20]. For the same compound, the z-score in assay [4] was 0.00841 (inactive); in assay [12], -0.496.
For `Cc1cc2c(nc1C)CCCN2CC(C)ON=C1[C@H]2CCn3c(=O)n(-c4ccccc4)c(=O)n3[C@H]2[C@H](O)[C@@H]2O[C@H]12` (stereo not given in full), the composite z-score in assay [1] was 0.508; in assay [2], -0.013; in [3] it was -0.499; in assay [5] it was 0.618; in [6], 1.1; in assay [7] it was 0.822. Further, the composite z-score is 0.828 in assay [8]; 0.686 in assay [9]; 0.693 in [10]; 0.862 in assay [11]; 0.377 in assay [13]; -0.135 in [14]. Further, the composite z-score is -0.458 in assay [15]; -0.0077 in [16]; 0.767 in assay [17]; 0.066 in [18]; 0.184 in [19]; 0.515 in assay [20]. Besides, the figures for the z-score in assay [4] and in assay [12] were -0.736 (inactive) and -3.29, respectively.
Turning to `COc1ccc([Si](C)(C)[C@@H]2[C@@H](CC(=O)N3CCC[C@H]3CO)O[C@]3(C(=O)N(Cc4cccc(N5CCC5=O)c4)c4ccccc43)[C@H]2C)cc1`, the composite z-score in [1] was 1.71; in assay [2], -0.264; in assay [3], 0.363; in assay [5], 0.118; in assay [6], 0.773; in assay [7], 0.144. For the same compound, the composite z-score in assay [8] stood at 0.7; in assay [9], 0.726; in assay [10], 0.245; in [11], 1.4; in assay [13] it was 0.162; in assay [14] it was 0.504. For the same compound, the composite z-score in [15] is -0.098; in [16], -0.0236; in assay [17], 0.199; in [18], 0.15; in assay [19], 0.989; in [20] it was 1.44. The z-score in [4] is -0.399 (inactive); in [12] it was -2.1.
For `CC[C@@H](c1ccccc1)n1c(=O)n2n(c1=O)[C@H]1[C@H](O)[C@@H]3O[C@@H]3C(=NOCC=C(C)CCC=C(C)C)[C@H]1CC2`, the composite z-score was 0.785 in [1]; -0.156 in assay [2]; -0.359 in assay [3]; 0.524 in assay [5]; 0.412 in assay [6]; 0.446 in [7]. The composite z-score in assay [8] was 1.27; in assay [9] it was 0.916; in assay [10], 0.619; in assay [11], 1.21; in [13], 0.827; in [14] it was -0.0812. Further, the composite z-score in assay [15] is -0.834; in [16], -0.001; in [17], -0.0866; in [18], -0.136; in [19], 0.215; in assay [20], 0.0806. In addition, the z-score is 1.95 (inactive) in assay [4] and -3.62 in [12].
`CCCNC(=O)OC[C@H]1O[C@H](CCON=CC[C@@H]2C=C[C@H](OC(C)=O)[C@@H](COC(C)=O)O2)C=C[C@@H]1Oc1ccc(OC)cc1`: the composite z-score was 0.46 in assay [1]; -0.0927 in assay [2]; -0.412 in [3]; 0.817 in assay [5]; 0.524 in [6]; 0.492 in assay [7]. In addition, the composite z-score is 0.759 in [8]; 0.537 in assay [9]; 0.434 in [10]; 0.791 in [11]; 0.667 in [13]; -0.625 in assay [14]. Further, the composite z-score is -0.867 in [15]; -0.0718 in [16]; -0.442 in assay [17]; -0.267 in [18]; 0.444 in assay [19]; 0.945 in assay [20]. The z-score was 0.599 (inactive) in assay [4] and 0.0229 in [12].
Consider `COc1ccc(O[C@@H]2[C@H](O)CO[C@H]2C=CC#Cc2ccccc2)cc1`, for which the composite z-score in assay [1] was 1.32; in assay [2] it was -0.477; in assay [3] it was -0.716; in assay [5], 0.199; in assay [6] it was -0.207; in assay [7], -0.352. The composite z-score was 0.103 in assay [8]; 0.438 in [9]; 0.539 in assay [10]; -0.289 in [11]; 0.347 in assay [13]; -0.414 in [14]. Further, the composite z-score was -0.789 in assay [15]; -0.1 in [16]; -0.138 in [17]; -0.234 in assay [18]; 0.17 in assay [19]; -0.891 in assay [20]. The z-score is 0.167 (inactive) in assay [4] and -0.0351 in [12].

For the origin of these results see PubChem BioAssay.
